The sequences below were run on VDR homodimer (NR concentration 270 nM) (assay: PBM binding z-score (relative to random genomic background probes); higher = stronger binding; sequences stand for … in GC…GCGATTGACAGCGTAGAATGAAGG).
Method in brief: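 Probes were double-stranded and carried 34-nt variable regions with direct-repeat seeds, single-nucleotide variants, half-site ablations and random human genomic background sequences, printed on custom Agilent 4×180K protein-binding microarrays. Arrays were incubated 1 h with ligand-free nuclear receptor dimers in PBS pH 7.4, 2% milk, 0.02% Triton X-100, 1 mM DTT, 0.2 mg/mL BSA and 0.4 mg/ml salmon testes DNA. Antibodies against each partner (one per run) detected binding, and scanned fluorescence was regression-normalized. Binding z-scores use the random background probes as reference.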

Sequence | PBM binding z-score
CTCGAAAGGTCGTGCTCAGGTGAGTATCCCAAAC | 0.742
CCTATTAGTTGACCATAAGCGCAACCGAAGCTCG | 0.721
TCGATTAGTTGATTAGGGCAACCGAAACAGCGGA | -0.306
TCTTGTAGATCAAGCAAGTTAAGAAAGCCTGAGT | -0.186
TCGAGTAGGTTAGTCAGGGCATTCAGCCAACATA | 0.685
CGTCCAAGGTCAATGCTAAGTCAGTGAAAGCATT | 2.06
ATCTCTAGGTAAGACTCAGTTCATTGAAGAACGC | 3.67
CTACCAAGGTGAACAAGGTCGTTGACTACTATTC | 2.59
ATCTCTAGGTAAACTTCAGTGAAAGATCGATAGA | 0.34
ACTAGTTGGTCTGCTGAGGTCACACACAATTCGG | 3.1
AATACAGGGACACTAGGCCAGAGTAGGTACGAAT | 0.347
CCTCGGAGGACAGAATGTCAGAGCTGTCCGCTTT | -0.654
CAAATTAGGTCACAGAGGTCAAAGTCCGTGCGTA | 6.37
CTCGAAAGGTCGGTTGAGCTGAGTATACGGATAA | -0.476
TCTATTAGCTGAAGGGCAACCGACGAGTCCGTTT | 0.695
TCGAGTAGGTTACTCGGGGCATTCAGCCAACATA | 0.557
CCTGCTCGGTCATGGTCAGCTAATCTACAGTATG | -0.527
AGTCAAAGTTCAGGCCGAGGTAACGTAAAGCACG | 2.53
GATACAGCGTCAGCTAGAGGCCAGAGTATGGAAA | -0.804
ATATGTAGGTTACATCCGGGTCATTCCGGCTATG | 2.99
TCATATAGGTAACGGTGAAAGTCGAACGATATGA | -0.165
CCTACTCGGCCATCAGGTCATTGATATCAACGTT | 2.42
